For 20 compounds, growth inhibition results are on record in PubChem BioAssay (NCI).

Values joined by “and” are separate entries in the source; they are usually repeats but may differ in a detail not shown here. Equal entries are not always repeated. This is part of a sample that, as a whole, favours compounds with a hit. Of some 79,000 tested, about 15% had one in any assay. Unmarked numbers belong to inactive results. Active and inactive are the calls of the source. Cut-off read from the data, not from the text of the source: active = growth inhibition above about 70%; inactive = the rest.

A short description of assay [1]: NCI Yeast Anticancer Drug Screen. Data for the rad50 strain (AID 155).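 Note: 0% = growth of vehicle-only cultures of the same strain.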 Conditions: S. cerevisiae rad50 strain growth inhibition, hits give high values; at 50.0 µM unless noted. The method, boiled down: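 A DNA repair-deficient yeast mutant serves as the test organism; compound-induced growth inhibition is calculated against vehicle-treated cells.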
The nature of assay [2]: NCI Yeast Anticancer Drug Screen. Data for the mec2-1 strain (AID 157). As to conditions: S. cerevisiae mec2-1 strain, hits give high values; at 50.0 µM unless noted. The method, boiled down: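 Strain: mec2-1 (DNA repair/cell cycle alteration). Compound exposure, then growth measured; inhibition expressed relative to vehicle.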
A short description of assay [3]: NCI Yeast Anticancer Drug Screen. Data for the sgs1 mgt1 strain (AID 161).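 Note: 0% = growth of cultures given vehicle only.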 As to conditions: S. cerevisiae sgs1 mgt1 strain, hits give high values; at 50.0 µM unless noted. The procedure, abridged: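 Mutant yeast exposed to compound; growth scored against vehicle-only wells.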
Assay [4] can be described thus: NCI Yeast Anticancer Drug Screen. Data for the cln2 rad14 strain (AID 165).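 Note: 0% = growth equal to vehicle treated cultures.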 Conditions: S. cerevisiae cln2 rad14 strain, hits give high values; at 50.0 µM unless noted. The procedure, abridged:
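Compounds are applied to the cln2 rad14 yeast strain, and growth is then compared with that of vehicle-treated cultures to give inhibition.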

The nature of assay [5]: NCI Yeast Anticancer Drug Screen. Data for the bub3 strain (AID 167). As to conditions: S. cerevisiae bub3 mutant strain, hits give high values; at 50.0 µM unless noted. The method, boiled down: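 Inhibition values come from growth of compound-treated mutant yeast normalised to vehicle-treated controls.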
Assay [6] can be described thus: NCI Yeast Anticancer Drug Screen. Data for the mlh1 rad18 strain (AID 175). As to conditions: S. cerevisiae mlh1 rad18 strain growth inhibition, hits give high values; at 50.0 µM unless noted. The procedure, abridged:
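Read-out is yeast growth inhibition, calculated against vehicle-only controls. The compound was applied to a strain engineered with DNA damage repair alterations.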

Turning to `NCC(=O)c1ccc2cc(Br)c3ccccc3c2c1`, the growth inhibition in assay [1] is 5.7%; in assay [2] it was 0.45%; in assay [3] it was -1.2%; in assay [4] it was 17.9%; in assay [5], 12.4%; in assay [6], 0.15%.

For `Cn1ccn(C2CCCCC2)c1=O`, the growth inhibition in assay [1] was 3.35%; in assay [2] it was 5.1%; in assay [3] it was -0.25%; in assay [4], -12.3%; in assay [5], 35%; in assay [6], 7.95%.

With `O=C1NC(N/N=C\C(O)C(O)C(O)C(O)CO)=N/C1=C/c1ccc(Cl)cc1` (stereo not given), the growth inhibition in assay [1] is 28.1% and 32%; in assay [2] it was 8.95% and 15.7%; in assay [3], 1.45% and 10.8%; in assay [4], -0.6% and 13.4%; in assay [5], -0.2% and 6.45%; in assay [6], 10.6% and 9.2%.

Turning to `O=C(O)c1ccc(C(=O)NCCCN(CCCCN(CCCNC(=O)c2ccc(C(=O)O)c(O)c2O)C(=O)c2ccc(C(=O)O)c(O)c2O)C(=O)c2ccc(C(=O)O)c(O)c2O)c(O)c1O`, the growth inhibition in assay [1] was 11.2%; in assay [2] it was 16.1%; in assay [3], 20.3%; in assay [4], -31.3%; in assay [5], 0.35%; in assay [6] it was 24.9%.

`O=c1n(CC2CO2)c(=O)n(CC2CO2)c(=O)n1CC1CO1` (stereo not given): the growth inhibition in assay [1] was -8.4% and -1.15%; in assay [2], 11.6% and 8.65%; in assay [3] it was 19.7% and -18.9%; in assay [4], -25.3% and -6.25%; in assay [5], 26.1% and -34%; in assay [6] it was 28.1% and 2.45%.

Turning to `Clc1nc(-c2ccccc2)ns1`, the growth inhibition is 1.9% in assay [1]; -9.3% in assay [2]; -12.7% in assay [3]; 1.45% in assay [4]; -6.85% in assay [5]; -10.4% in assay [6].

Consider `CN[C@@H]1[C@H](O)[C@H](NC)[C@H]2O[C@@]3(O)C(=O)C[C@@H](C)O[C@H]3O[C@@H]2[C@H]1O`, for which the growth inhibition in assay [1] is 7.35%; in assay [2] it was -23.1%; in assay [3], -21.9%; in assay [4] it was 7.45%; in assay [5] it was -12.6%; in assay [6] it was -9.1%.

As to `O=[N+]([O-])c1ccc(/C=C(/c2ccc([N+](=O)[O-])o2)S(=O)(=O)c2ccccc2)cc1`, the growth inhibition in assay [1] was 64.8%; in assay [2], 13.8%; in assay [3], 76.8% (active); in assay [4] it was 43%; in assay [5] it was -1.25%; in assay [6], 60.5%.

For `CCC(=O)c1cccc2cccc(C(c3ccccc3)c3ccccc3)c12`, the growth inhibition in assay [1] is 1.85%; in assay [2], 14.4%; in assay [3], 6.35%; in assay [4], -7.05%; in assay [5] it was 8.7%; in assay [6], -19.6%.

As for `CCOC(=O)c1c(C)[nH]c(C(=O)CCN(C)C)c1C`, the growth inhibition in assay [1] was 7.35%; in assay [2], 0.2%; in assay [3], 17.4%; in assay [4], -33.9%; in assay [5], 2.1%; in assay [6] it was 0.65%.

As for `CC(C)N=C(N)N=C(N)N`, the growth inhibition in assay [1] was 30.9%; in assay [2], 13.5%; in assay [3], 3.85%; in assay [4] it was 3.9%; in assay [5] it was 30.2%; in assay [6], -3.2%.

Turning to `CCCCC(C#N)C(=O)NC(N)=O` (stereo not given), the growth inhibition in assay [1] was -7%; in assay [2], 3.2%; in assay [3], -8.05%; in assay [4], 0.4%; in assay [5], 4.85%; in assay [6], -7.25%.

As to `COC(=O)CN(CC(=O)NCCCBr)C1CCCCC1N(CC(=O)OC)CC(=O)OC` (stereo not given), the growth inhibition in assay [1] was -23.9%; in assay [2], -17.1%; in assay [3] it was 10.2%; in assay [4] it was -23%; in assay [5] it was -26.9%; in assay [6] it was -22.7%.

As for `COc1ccc2cc1Oc1ccc(cc1)C[C@H]1c3cc(c(OC)cc3CCN1C)Oc1c(OC)c(OC)cc3c1[C@H](C2)N(C)CC3`, the growth inhibition in assay [1] was 27.1% and 23.9%; in assay [2], 12.3% and -23.1%; in assay [3], -15.9% and 5.7%; in assay [4], -26.3% and 4.5%; in assay [5], -6.4% and 19.7%; in assay [6], -31.4% and -38.9%.

In the case of `O=[N+]([O-])c1cc(F)ccc1S(=O)(=O)c1ccccc1`, the growth inhibition in assay [1] was 31.6%; in assay [2] it was -40.5%; in assay [3], 7.8%; in assay [4], 1.85%; in assay [5] it was -23.2%; in assay [6], 0.65%.

For the compound `CC(=O)NNc1nc(C)c(C(=O)/C=C/c2ccc(NC(C)=O)cc2)s1`, the growth inhibition in assay [1] was 21.9%; in assay [2] it was 16.1%; in assay [3] it was 0.3%; in assay [4], 9.15%; in assay [5], 22.2%; in assay [6], 31.5%.

Consider `CC(=O)CC(=O)N1CCc2ccccc21`, for which the growth inhibition was 3.8% in assay [1]; -14.9% in assay [2]; 3.8% in assay [3]; 2.55% in assay [4]; -19.6% in assay [5]; 1.1% in assay [6].

In the case of `O=C1C2C(c3ccccc3)NC(c3ccccc3)C1C(c1ccccc1)NC2c1ccccc1` (stereo not given), the growth inhibition in assay [1] was -13.4%; in assay [2], -8.5%; in assay [3] it was -35.6%; in assay [4], -18.1%; in assay [5], -65%; in assay [6] it was 0.9%.

Regarding `N#CC(C(=O)CCC(=O)NCCc1ccccc1)c1nc2ccccc2s1` (stereo not given), the growth inhibition is -11.9% in assay [1]; -6.05% in assay [2]; -10.8% in assay [3]; -10.1% in assay [4]; 4.8% in assay [5]; 4.55% in assay [6].

`C#CCSC(=S)NNc1ccccc1`: the growth inhibition in assay [1] is 33.1%; in assay [2], 29.1%; in assay [3], 33.1%; in assay [4], 6.2%; in assay [5] it was 60.8%; in assay [6], 24.8%.
